# Source: PubChem (National Center for Advancing Translational Sciences (NCATS))
# HP1b binding inh – HP1-beta chromodomain-methylated histone interaction inhibition; P83916; AlphaScreen HP1-beta / biotin-H3K9me3 peptide binding; 0.56% of 390,000 active; Potency, µM (top dose mostly 114 µM), for inactives: at the top dose activity change, negative = inhibition, actives largely listed as inhibitors; further: potency means the concentration at half of the fitted maximal effect; nearly all actives have a fitted effect of over 70% in size
#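 AlphaScreen: HP1-beta (50 nM) preformed 30 min with biotin-H3(1-18)K9me3 peptide (50 nM) in PBS pH 7.4, 0.01% Tween-20. Compound added for 30 min at RT, then streptavidin donor/nickel chelate acceptor beads (10 ug/mL) for 30 min.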
# Six1-Eya2 blk – blocks human Six1 binding to Eya2. Q15475+O00167. AlphaScreen GST-Six1/His-Eya2 binding, biochemical; stronger effect = lower value. activity change, % (concentration not given with the values). 0.56% of 360,000 active. AID 651725; in the data active means activity change below about -65%; inconclusive means mostly about -30% to -63%; further: on the % scale 0 is the no-effect control and ±100 the full control effect
#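 GST-Six1 + His-Eya2 (5X stock: 250/500 nM); Tris pH 8.0, 300 mM NaCl, 0.05% BSA, 0.02% Tween 20; GSH donor/Ni acceptor beads; 1 h 37 °C dark; AlphaScreen readout.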
# JMJD2A Tudor – blocks the human JMJD2A Tudor domain | 4.4% of 390,000 active | O75164 | AlphaScreen JMJD2A-Tudor / H3K4me3 peptide binding | Potency, µM (highest dose often 114 µM), without a hit: at the top dose activity change, negative = inhibition, hits mostly inhibitors; further: potency means the concentration at half of the fitted maximal effect; on the % scale 0 is the no-effect control and ±100 the full control effect; nearly all actives have a fitted effect of over 50% in size
# CtBP-E1A blk – inhibitors of CtBP/E1A interaction | AlphaScreen GST-E1A/His-CtBP binding, 1536-well; stronger effect = lower value | activity change, % (no concentration beside the values) | 0.49% of 340,000 active | AID 651724; in the data active means activity change below about -65%; inconclusive means mostly about -30% to -63%; further: on the % scale 0 is the no-effect control and ±100 the full control effect
#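 GST-E1A and His-tagged CtBP (125 nM each as 5X stock) were preincubated with pin-transferred compound for 2 h at 37 °C in the dark, then glutathione donor and nickel acceptor beads were added for 1 h before AlphaScreen reading.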
# G9a inh – inhibitors of human histone lysine methyltransferase G9a. G9a H3K9 monomethylation, AlphaScreen, 2 h. Potency, µM (titrated, usually from 102 µM), inactives show at the highest dose activity, negative = inhibition, hits mostly inhibitors. 8.8% of 350,000 active; further: potency means the concentration at half of the fitted maximal effect; on the % scale 0 is the no-effect control and ±100 the full control effect; nearly all actives have a fitted effect of over 75% in size
#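 Enzyme 20 nM + cpd, 15 min RT; add b-H3K9 pep 500 nM / SAM 20 uM; 2 h RT; anti-H3K9me1 Ab 0.5 ug/mL + SA donor / anti-rabbit acceptor beads 20 ug/mL each, 10 min; AlphaScreen read.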
# BAZ2B inh – blocks human BAZ2B; Q9UIF8; AlphaScreen BAZ2B-H3K14Ac peptide displacement; Potency, µM (doses to about 114 µM), for inactives: at the top dose activity change, negative = inhibition, usual class: inhibitors; 4.4% of 360,000 active; AID 504333; further: potency means the concentration at half of the fitted maximal effect; on the % scale 0 is the no-effect control and ±100 the full control effect; nearly all actives have a fitted effect of over 60% in size
# Target sequence (Q9UIF8 whole entry, looked up): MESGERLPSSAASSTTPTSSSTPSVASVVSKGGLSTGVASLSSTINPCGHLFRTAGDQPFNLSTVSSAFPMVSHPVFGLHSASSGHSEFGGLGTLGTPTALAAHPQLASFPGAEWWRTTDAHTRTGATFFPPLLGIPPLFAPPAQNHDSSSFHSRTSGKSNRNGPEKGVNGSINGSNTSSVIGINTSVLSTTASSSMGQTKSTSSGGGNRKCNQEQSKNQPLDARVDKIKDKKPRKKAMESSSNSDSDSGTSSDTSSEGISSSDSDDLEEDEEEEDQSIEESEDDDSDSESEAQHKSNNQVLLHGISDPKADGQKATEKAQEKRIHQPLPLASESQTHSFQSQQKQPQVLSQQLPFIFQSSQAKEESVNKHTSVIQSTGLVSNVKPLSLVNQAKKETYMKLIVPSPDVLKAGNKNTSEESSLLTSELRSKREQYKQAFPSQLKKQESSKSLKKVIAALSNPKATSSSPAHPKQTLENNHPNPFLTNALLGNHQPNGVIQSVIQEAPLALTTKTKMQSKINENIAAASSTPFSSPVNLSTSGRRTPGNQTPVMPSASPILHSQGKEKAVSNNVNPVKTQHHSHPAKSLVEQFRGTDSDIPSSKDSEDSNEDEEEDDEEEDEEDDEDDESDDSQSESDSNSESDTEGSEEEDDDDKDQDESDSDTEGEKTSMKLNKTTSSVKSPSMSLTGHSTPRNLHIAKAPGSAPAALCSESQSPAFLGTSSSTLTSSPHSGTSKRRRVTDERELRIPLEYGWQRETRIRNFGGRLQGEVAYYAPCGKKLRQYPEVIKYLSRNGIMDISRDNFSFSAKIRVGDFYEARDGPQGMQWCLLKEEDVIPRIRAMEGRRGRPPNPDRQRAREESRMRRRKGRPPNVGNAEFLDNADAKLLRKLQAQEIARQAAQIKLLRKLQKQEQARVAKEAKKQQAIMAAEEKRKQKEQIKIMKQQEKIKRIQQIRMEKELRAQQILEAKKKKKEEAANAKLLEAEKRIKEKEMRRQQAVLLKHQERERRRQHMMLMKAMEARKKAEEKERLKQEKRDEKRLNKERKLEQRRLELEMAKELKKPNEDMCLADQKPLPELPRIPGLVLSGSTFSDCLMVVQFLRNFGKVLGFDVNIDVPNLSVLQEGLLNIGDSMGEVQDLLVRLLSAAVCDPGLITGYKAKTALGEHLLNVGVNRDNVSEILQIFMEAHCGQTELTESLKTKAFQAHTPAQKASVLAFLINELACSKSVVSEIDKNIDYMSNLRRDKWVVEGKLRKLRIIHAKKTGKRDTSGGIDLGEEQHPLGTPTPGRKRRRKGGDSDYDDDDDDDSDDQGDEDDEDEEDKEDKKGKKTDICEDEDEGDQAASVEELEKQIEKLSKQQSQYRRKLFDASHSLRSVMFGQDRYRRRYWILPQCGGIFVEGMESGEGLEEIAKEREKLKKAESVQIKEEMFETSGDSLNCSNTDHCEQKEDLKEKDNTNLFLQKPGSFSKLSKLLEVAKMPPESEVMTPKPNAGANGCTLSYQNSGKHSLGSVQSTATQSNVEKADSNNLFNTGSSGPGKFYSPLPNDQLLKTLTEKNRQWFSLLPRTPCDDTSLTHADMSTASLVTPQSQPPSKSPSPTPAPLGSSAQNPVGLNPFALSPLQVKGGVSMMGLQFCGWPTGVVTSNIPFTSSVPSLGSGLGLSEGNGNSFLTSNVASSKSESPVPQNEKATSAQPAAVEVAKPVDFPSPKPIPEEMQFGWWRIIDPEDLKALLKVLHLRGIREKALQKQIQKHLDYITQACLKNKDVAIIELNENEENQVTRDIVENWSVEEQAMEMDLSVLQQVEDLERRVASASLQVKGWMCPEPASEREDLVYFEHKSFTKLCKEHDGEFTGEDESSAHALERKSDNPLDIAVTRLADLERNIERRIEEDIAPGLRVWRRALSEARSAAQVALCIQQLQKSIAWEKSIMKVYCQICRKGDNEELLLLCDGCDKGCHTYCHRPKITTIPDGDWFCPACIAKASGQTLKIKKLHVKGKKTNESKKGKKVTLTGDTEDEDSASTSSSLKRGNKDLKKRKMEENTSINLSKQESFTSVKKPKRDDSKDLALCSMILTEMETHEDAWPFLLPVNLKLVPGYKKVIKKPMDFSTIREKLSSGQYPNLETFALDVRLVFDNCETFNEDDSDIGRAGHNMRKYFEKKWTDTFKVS
#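 BAZ2B 50 nM plus b-H3(5-23)K14Ac 50 nM, PBS pH 7.4/0.01% Tween-20, 30 min RT; compound added (max 110 uM), 30 min RT; streptavidin donor/Ni-chelate acceptor beads 10 ug/mL final, 20 min dark; AlphaScreen read.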
# * marks the source's active call; other numbers are inactive results; ? = inconclusive; nt = no result given; ! = a repeat was not active; [ ] = dose if it differs, or a comment. Rows were chosen to be rich in hits. Some 10% of all compounds tested hit in one or more screens of this group. Unless noted, the call rests on the fitted dose curve; in most records, active means well fitted inhibition curve with a large enough effect; inconclusive means small, poorly fitted or top-dose-only effect; inactive means no such curve, though single readings can be large or run the other way.
SMILES,HP1b binding inh,Six1-Eya2 blk,JMJD2A Tudor,CtBP-E1A blk,G9a inh,BAZ2B inh
Nc1nc(N)c2ncc(C(=O)CCc3ccccc3)nc2n1,-26%,-7,14µM*,0,40µM*,?
N#CCc1nn2c3c(cnc2c1C#N)C(=O)CCC3,-13%,-4,-22%,0,45µM*,-27%
CC1=CC2(C)NC(=O)C(C)C12 (stereo not drawn),nt,0,nt,0,nt,nt
Cc1ccc(C)c(NC(=O)CSc2c(C)cnc3c2c(=O)n(C)c(=O)n3C)c1,26%,nt,7%,nt,5%[59 µM],0%
Cn1c(-c2sc3cc(C(F)(F)F)cnc3c2-c2cccnc2)n[nH]c1=S,-13%,-3,-27%[11.4 µM],3,3.5µM*,-9%
COc1ccc(OCC(=O)N(Cc2sccc2C)C2CCS(=O)(=O)C2)cc1 (stereo not drawn),52%,3,-14%,1,71µM*!,?
CCN(CC)CCOC(=O)c1ccc(NC(=O)CCCN2C(=O)/C(=C/c3cccs3)SC2=S)cc1,?,-28,40µM*,0,nt,16%
CC1CCC2C(=O)N(c3ccc(Cc4ccncc4)cc3)C(=O)C2C1 (stereo not drawn),23%,-1,-16%,-6,7%,-14%
Cc1ccn2c(NC3CCCC3)c(-c3cccs3)nc2c1,-11%,0,10µM*,-2,45µM*,?
COc1ccccc1-c1nc(=S)c(C(C)=O)c(C)[nH]1,33%,5,-22%,0,nt,-10%
COc1ccccc1NC(=O)N1c2ccccc2Sc2ccccc21,51%,nt,4%,nt,-9%[59 µM],11%
COc1ccc(C2=NN(C3=NN=C(N)Cc4ncnn43)C(O)(C(F)(F)F)C2)cc1 (stereo not drawn),39%,-68*,-18%,-86*,nt,?
Cc1nn(-c2ccccc2)c2[nH]c(=O)c(CNc3ccc(N4CCOCC4)cc3)cc12,?,-70*,?,-69*,32µM*,45µM*
O=C(CSc1nnc(-c2ccccc2)c(-c2ccccc2)n1)NCc1ccco1,?,-20,-37%[57.1 µM],-17,20%[59 µM],?
COc1ccc(N2CCN(c3ncnc4scc(-c5ccccc5)c34)CC2)cc1,?,?,25µM*,?,7.9µM*,14µM*
CCN(CC(=O)Nc1cccc(OC)c1)CC(=O)Nc1ccc(C)cc1Cl,-18%,-3,20µM*,1,?,32µM*
CC1(c2ccc3ccccc3c2)NC(=O)N(CC(=O)N2CCN(Cc3ccc(C#N)cc3)CC2)C1=O (stereo not drawn),12%,1,-16%,-4,?,2%
CCN1CCc2c(sc(NC(=S)NC(=O)c3ccccc3)c2C#N)C1,?,-7,50µM*,-17,17%[0.0925 µM],?
Cc1ccc(Cc2c(C)nc3nc(SCC(=O)NCCC(C)C)nn3c2C)cc1,15%,nt,-18%,nt,-5%[59 µM],-3%
CCc1nnc(NC(=O)CN2CCN(CC)CC2)s1,31%,-1,-10%,nt,79µM*,-4%
COc1ccc2c(C)c(CCC(=O)NCc3ccccc3Cl)c(=O)oc2c1C,32%,nt,-16%,nt,4%[59 µM],-2%
COc1cc(Cl)ccc1OC1(C)CCN(Cc2c(F)cccc2F)C1 (stereo not drawn),nt,-2,nt,3,nt,nt
CN1CCN(C(=O)c2ccc(Cn3cc(Cl)cn3)o2)CC1,31%,-6,-1%,5,71µM*,3%
CCCCCn1ncc2c3sc(C)cc3n(C)c2c1=O,nt,nt,16%,nt,nt,nt
CCCCOc1ccc(NC(=O)CN2CCN(CC)CC2)cc1,?,3,0.79µM*,5,11µM*,56µM*
SMILES,HP1b binding inh,Six1-Eya2 blk,JMJD2A Tudor,CtBP-E1A blk,G9a inh,BAZ2B inh
O=C(CCC(=O)N(CC(=O)NC1CCCC1)Cc1ccc2c(c1)OCO2)Nc1nccs1,nt,nt,nt,nt,6%,-1%
CCOC(=O)Cc1csc(NC(=O)/C=C/c2ccc(Br)o2)n1,21%,0,-11%,nt,50µM*,-33%
O=C(O)c1cccc(N2C(=O)c3cc([N+](=O)[O-])cc4cc([N+](=O)[O-])cc(c34)C2=O)c1,?,-75*,50µM*,-68*,nt,56µM*
O=c1cccc(-c2ccc3ccccc3c2)o1,nt,-3,nt,-4,nt,nt
O=C(CN1CCCCC1)NCC1(c2ccccc2)CCCC1,44%,0,6%,9,nt,24%
O=C(Nc1ccccc1)c1cnc2n(c1=O)CCS2,44%,9,-7%,-19,50µM*,9%
NNC(=O)c1cncn1-c1ccc(F)cc1,57%,16,?,-14,0%,50µM*
CC(/C=C/c1ccccc1)=N/NC(=O)c1cnccn1,45%,-86*,-35%,-5,-11%[59 µM],-23%
CCN(CC)C(=O)[C@H]1C[C@H](CC(=O)NC/C=C(\C)CCC=C(C)C)C(=O)N2CCc3c([nH]c4cc(-c5ccco5)ccc34)[C@]12C,?,-17,32µM*,-22,nt,nt
CCOC(=O)c1nn(-c2ccc(C)cc2)c(=O)c2c(N)scc12,-17%,-12,?,-20,1.3µM*,?
O=S(=O)(c1ccc(Br)cc1)c1nc(-c2ccco2)oc1SCc1ccccc1F,15%,nt,-23%,nt,?,-25%
COc1cc(NS(=O)(=O)c2ccc(NC(=S)NC(=O)c3ccco3)cc2)nc(OC)n1,10%,11,-12%,0,nt,?
Oc1ccc(Cl)cc1C1C=C(c2ccc3c(c2)OCO3)NC(c2cc(Br)ccc2F)N1 (stereo not drawn),-80%,nt,?,nt,nt,nt
C#CCOCCOCCOCCNc1nc(N2CCN(C(=O)[C@H]([C@@H](C)CC)n3cc([C@@H](N)Cc4ccc(O)cc4)nn3)CC2)nc(N2CCN(C(=O)[C@H]([C@@H](C)CC)n3cc([C@@H](N)Cc4ccc(O)cc4)nn3)CC2)n1,35%,-10,?,-6,-1%[12.7 µM],50µM*
COc1cccc(/C=N/NC(=O)C(=O)Nc2ccccc2OC(F)(F)C(F)F)c1O,18%,-86*,-17%,-73*,-7%[59 µM],-3%
Cc1ccc(CC(C)(O)CC(C)(O)Cc2ccc(C)cc2)cc1 (stereo not drawn),nt,16,nt,-20,nt,nt
Cc1ccccc1OCCn1c(=S)[nH]c2c(N)ncnc21,?,-7,7.1µM*,nt,1.8µM*,-24%
COc1ccc2c(c1)CCc1c(C(=O)Nc3c(C)nn(Cc4c(Cl)cccc4Cl)c3C)noc1-2,21%,nt,-14%,nt,-45%[59 µM],-1%
Cn1c(=O)n(C)c2cc(N3CCCCC3)c(NC(=O)c3ccc(C(C)(C)C)cc3)cc21,10%,nt,-23%,nt,?,-10%
CC(C)NS(=O)(=O)c1cc(F)ccc1CN1C(=O)c2cccnc2C1=O,32%,-22,?,?,-36%[12.7 µM],?
